The record followed here is PubChem BioAssay (NCI).

The panel holds about 83,000 compounds, 20% with a hit somewhere; the sample as a whole holds those more often.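 48-hour exposure, single concentration, 96-well plates; percent growth endpoint where 0 means no net growth. Active: below 10.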 Unmarked numbers belong to inactive results. The source made the active and inactive calls.

What all share (assay): NCI-60 one-dose screen, 48 h (100 = growth as untreated, 0 = no growth, -100 = all killed)
One assay has as its system HCT-15 colon. The conditions noted are these: 10 µM unless noted.
A further assay has as its system HT29 colon. The settings on record: 10 µM unless noted.
In the next assay the test system is SNB-75 CNS. The conditions noted are these: 10 µM unless noted.
Another assay has as its system SNB-19 CNS. The settings on record: 10 µM unless noted.
Another assay concerns U251 CNS. The settings on record: 10 µM unless noted.
The subject of another assay is PC-3 prostate. The settings on record: 10 µM unless noted.
A further assay has as its system UACC-62 melanoma. The conditions noted are these: 10 µM unless noted.
The test system of another assay is LOX IMVI melanoma. The settings on record: 10 µM unless noted.
In a further assay the test system is SK-MEL-28 melanoma. The conditions noted are these: 10 µM unless noted.
Another assay has as its system SK-MEL-2 melanoma. The conditions noted are these: 10 µM unless noted.
The test system of the next assay is EKVX NSCLC. The conditions noted are these: 10 µM unless noted.
The next assay relates to SN12C renal. The settings on record: 10 µM unless noted.
The next assay deals with UO-31 renal. The settings on record: 10 µM unless noted.
The next assay relates to TK-10 renal. The conditions noted are these: 10 µM unless noted.
For another assay, the system named is ACHN renal. The settings on record: 10 µM unless noted.
The test system of the next assay is CAKI-1 renal. The conditions noted are these: 10 µM.
The next assay deals with MOLT-4 leukemia. The settings on record: 10 µM unless noted.
For a further assay, the system named is A498 renal. The conditions noted are these: 10 µM unless noted.
A further assay has as its system CCRF-CEM leukemia. The settings on record: 10 µM unless noted.
A further assay concerns SK-MEL-5 melanoma. The settings on record: 10 µM unless noted.

Take `O=c1[nH]c(CNc2ccc(NCc3c(-c4ccccc4)no[n+]3[O-])cc2)nc2c1cnn2-c1ccccc1`: the growth with HCT-15 colon is 71.2%; in the assay on HT29 colon it was 92%; in the assay with SNB-75 CNS, 76.1%; in the assay on SNB-19 CNS it was 94%; with U251 CNS, 85.5%; in the assay with PC-3 prostate, 63.3%. In addition, the growth is 52.5% with UACC-62 melanoma; 63.6% in the assay on LOX IMVI melanoma; 85.3% with SK-MEL-28 melanoma; 77.2% in the assay with SK-MEL-2 melanoma; 51.3% in the assay on EKVX NSCLC; 78.9% with SN12C renal. The growth with UO-31 renal is 55.9%; in the assay with TK-10 renal it was 102%; with ACHN renal, 70.4%; with CAKI-1 renal, 55.1%; in the assay on MOLT-4 leukemia, 44%.

Regarding `CNC(=O)c1cc(Oc2ccc3nc(NC(=O)c4cccc(C(F)(F)F)c4)sc3c2)ccn1`, the growth was 98.1% in the assay on HCT-15 colon; 106% in the assay with HT29 colon; 90.7% with SNB-75 CNS; 93.3% in the assay with SNB-19 CNS; 104% with U251 CNS; 102% in the assay with PC-3 prostate. Moreover, the growth with UACC-62 melanoma is 85%; with LOX IMVI melanoma it was 99.3%; with SK-MEL-28 melanoma it was 89.8%; with EKVX NSCLC it was 101%; in the assay on UO-31 renal it was 99.1%; in the assay with TK-10 renal, 116%. Besides, the growth with ACHN renal is 102%; in the assay on CAKI-1 renal, 93.6%; in the assay with A498 renal it was 87.3%; in the assay on CCRF-CEM leukemia, 109%; in the assay with MOLT-4 leukemia it was 107%.

As to `CS(=O)c1nccc(-c2c(-c3ccc(F)c(OCc4ccc(F)cc4)c3)nc3sccn23)n1` (stereo not drawn), the growth in the assay with HCT-15 colon is 59.4%; in the assay with HT29 colon, 27.9%; with SNB-75 CNS, 94.4%; in the assay with SNB-19 CNS, 68.7%; in the assay on U251 CNS it was 96%; in the assay on PC-3 prostate, -10.7% (active). The growth with UACC-62 melanoma was 85.6%; with LOX IMVI melanoma, 78.6%; with SK-MEL-28 melanoma it was 41.1%; with EKVX NSCLC, 75.2%; in the assay on SN12C renal it was 93.6%; in the assay on UO-31 renal, 89.3%. Further, the growth in the assay on TK-10 renal is 108%; with ACHN renal it was 77.2%; with CAKI-1 renal, 70.8%; in the assay on A498 renal, 88.2%; in the assay on CCRF-CEM leukemia, 45.8%.

For `COc1ccc(/C=N/Nc2nc(Nc3ccccc3)nc(Nc3ccc(S(N)(=O)=O)cc3)n2)cc1`, the growth with HCT-15 colon is 68.2%; in the assay with HT29 colon, 55.3%; with SNB-75 CNS, 81.9%; in the assay on SNB-19 CNS, 86.3%; in the assay on U251 CNS, 66.8%; in the assay with PC-3 prostate, 75.8%. Further, the growth with UACC-62 melanoma is 87%; with LOX IMVI melanoma, 52.5%; with SK-MEL-28 melanoma, 78.5%; in the assay on SK-MEL-2 melanoma, 68.9%; in the assay with EKVX NSCLC, 88.5%; with SN12C renal, 80.2%. The growth is 77.9% in the assay with UO-31 renal; 107% with TK-10 renal; 75.2% in the assay with ACHN renal; 76% with CAKI-1 renal; 61.7% with A498 renal; 45.9% in the assay with CCRF-CEM leukemia. Further, in the assay with MOLT-4 leukemia, the growth was 44.5%.

Take `COC1=C(c2ccccc2)C(=O)C(OC)=C(c2ccccc2)C1=O`: the growth in the assay on HCT-15 colon is 97.6%; in the assay on HT29 colon, 95%; with SNB-75 CNS, 56%; in the assay with SNB-19 CNS, 101%; in the assay on U251 CNS, 91.6%; in the assay on PC-3 prostate, 96.2%. Moreover, the growth in the assay with UACC-62 melanoma was 97.1%; in the assay on LOX IMVI melanoma, 95.2%; in the assay with SK-MEL-28 melanoma, 117%; with SK-MEL-2 melanoma it was 101%; with EKVX NSCLC, 99%; in the assay on SN12C renal, 102%. The growth in the assay on UO-31 renal is 89.8%; in the assay on TK-10 renal, 107%; in the assay with ACHN renal it was 117%; in the assay on A498 renal it was 89.7%; in the assay on CCRF-CEM leukemia, 10.9%; in the assay on MOLT-4 leukemia, -7.74% (active).

As to `COc1ccc(-c2ccc3c4c(cccc24)C(=O)N(N2C(=O)c4cccc5cccc(c45)C2=O)C3=O)cc1`, the growth in the assay with HCT-15 colon is 99.1%; with HT29 colon it was 99.1%; in the assay with SNB-75 CNS it was 73.4%; in the assay with SNB-19 CNS it was 96.3%; in the assay with U251 CNS it was 104%; with PC-3 prostate, 87.7%. The growth in the assay with SK-MEL-5 melanoma was 99.6%; in the assay on UACC-62 melanoma, 96.8%; in the assay with SK-MEL-28 melanoma, 106%; with SK-MEL-2 melanoma it was 111%; in the assay with EKVX NSCLC, 89.4%; in the assay on SN12C renal, 105%. Also, the growth is 68.6% in the assay on UO-31 renal; 134% with TK-10 renal; 96.3% in the assay with ACHN renal; 75.2% in the assay on CAKI-1 renal; 100% in the assay with A498 renal; 96.8% in the assay on CCRF-CEM leukemia. Further, the growth with MOLT-4 leukemia is 101%.

Take `COc1cc([C@H]2OC[C@H]3[C@@H]2CO[C@@H]3c2ccc(O)c(OC)c2)ccc1O`: the growth with HCT-15 colon was 88.4%; in the assay on HT29 colon it was 92.8%; with SNB-75 CNS, 87.9%; with SNB-19 CNS, 104%; in the assay on U251 CNS, 97%; with PC-3 prostate, 82.6%. Moreover, the growth in the assay with UACC-62 melanoma is 91%; in the assay on LOX IMVI melanoma, 9.99% (active); with SK-MEL-28 melanoma it was 93.5%; in the assay on SK-MEL-2 melanoma, 95.3%; with EKVX NSCLC, 80.3%; in the assay on SN12C renal it was 74.6%. Also, the growth in the assay with UO-31 renal was 83.1%; with ACHN renal, 93.5%; in the assay on A498 renal, 112%; with CCRF-CEM leukemia it was 94.2%; with MOLT-4 leukemia, 109%.

Consider `Cc1ccc(NC(=O)c2ccc(CN3CCN(C)CC3)c(C(F)(F)F)c2)cc1Oc1ccc(-c2[nH]nc3ncnc(N)c23)cc1`, for which the growth is 28.8% with HCT-15 colon; -8.89% (active) in the assay on HT29 colon; 93.3% in the assay with SNB-75 CNS; 99.2% in the assay on SNB-19 CNS; -27.7% (active) with U251 CNS; 78.7% in the assay with PC-3 prostate. The growth is 82.6% in the assay on UACC-62 melanoma; -85.3% (active) in the assay with LOX IMVI melanoma; 68.6% in the assay with SK-MEL-28 melanoma; 84.1% in the assay with SK-MEL-2 melanoma; 109% with EKVX NSCLC; 80.7% in the assay on SN12C renal. The growth in the assay on UO-31 renal was 83%; in the assay on TK-10 renal, 119%; in the assay with ACHN renal it was 83%; with CAKI-1 renal, 92.1%; in the assay on A498 renal, 113%; in the assay on CCRF-CEM leukemia, 8.05% (active). For the same compound, the growth in the assay with MOLT-4 leukemia was 43%.
